# Bioassay records: PubChem, National Center for Advancing Translational Sciences (NCATS)
# The entries come from a sample that favours hits as a whole.
# AMA1 RON2 block = AMA1-RON2 (P. falciparum) interaction inhibition; AlphaScreen AMA1-biotinylated RON2 peptide binding; Potency, µM (titrated, usually from 58.2 µM), for inactives: top-dose activity change, negative = inhibition, most hits filed as inhibitors; 360,000 tested, 0.2% active; AID 720542; active = well fitted inhibition curve with a large enough effect; inconclusive = small, poorly fitted or top-dose-only effect; inactive = no such curve, though single readings can be large or run the other way;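 note: potency is the fitted concentration of half-maximal effect; 0% = vehicle wells and -100% = peptide control; nearly all actives have a fitted effect of over 45% in size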
#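 AMA1 (3D7) with his tag at 25 nM final met compounds first, then biotinylated RON2 peptide at 25 nM; detection used donor plus acceptor beads, 10 µg/mL apiece, read by AlphaScreen after 30 min at room temperature.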
# Marburg entry inh = inhibitors of Marburg virus binding or cell entry; Marburg virus pseudotyped entry inhibition, cell reporter; Potency, µM (highest dose often 37.8 µM), without a hit: at the highest dose activity change, negative = inhibition, most hits filed as inhibitors; 300,000 tested, 1.8% active; AID 540276; calls by dose curve; tested in HEK293 cells; note: potency is the fitted concentration of half-maximal effect; % is set by controls: 0 for no effect and ±100 for the full control effect
# LASV entry inh = Lassa virus entry inhibition; Lassa virus pseudotype entry inhibition, cell reporter; 300,000 tested, 1.2% active; Potency, µM (top dose mostly 37.9 µM), for the others: top-dose activity change, negative = inhibition, usual class: inhibitors; AID 540256; calls by dose curve; tested in HEK293 cells; note: potency is the fitted concentration of half-maximal effect; % is set by controls: 0 for no effect and ±100 for the full control effect; nearly all actives have a fitted effect of over 50% in size
# Shiga toxin inh = blocks Shiga toxin action in Vero cells. Vero cells, Shiga toxin protein synthesis inhibition reporter. inhibition, % at 38.7 µM. 290,000 tested, 9.2% active; in the data active = inhibition mostly above about 28%, no sharp cut-off; inactive = mostly below about 43%; note: 0% is about no effect
# Cycloheximide cs = affects cycloheximide protein synthesis inhibition readout, counter-screen; cell reporter, cycloheximide protein synthesis inhibition counterscreen; max response, %; 300,000 tested, 12% active; AID 2314; in the data active = max response mostly above about 13%, no sharp cut-off; inactive = mostly below about 14%; note: read at 38.3 µM for the half of the compounds with a filed dose; 0% is about no effect
# An asterisk follows results filed as active; i = inactive; ? = inconclusive; · = no result given; + = active, no number; ! = a repeat was not active; [ ] = remark or other dose.
SMILES,AMA1 RON2 block,Marburg entry inh,LASV entry inh,Shiga toxin inh,Cycloheximide cs
O=C(Nc1cccnc1)C1OCCc2ccccc21 (stereo not given),7%,-28%,-3%,-1,-2
Cc1ccc(C(=O)O/N=C(\N)c2ccccn2)c(C)c1,20%,0.63µM*,0.79µM*,-22,-7
CC(C)c1ccc(NC(=O)c2cc3c(=O)[nH]c4ccccc4c3n2C)cc1,·,6%[46.1 µM],9%[46.1 µM],·,·
CNC(=O)CSc1nc(N)c2c3c(sc2n1)CCC3,-9%,15%,7%,2,9
COc1ccc(/C=C/C(=O)c2ccc3c(c2)OCCO3)cc1[N+](=O)[O-],-1%,?,-6%,8,-1
CCc1cc2c(nc1CC)CCN(CCC(C)=NOC[C@@H](O)[C@H]1O[C@@H]3OC(C)(C)O[C@H]3[C@@H]1O)C2,·,-6%[14.2 µM],·,·,·
COc1ccccc1Nc1nc(Cl)nc(NC(C)(C)C)n1,12%,?,-22%,9,11*
CCOc1ccc(NC(=O)Cn2c(=O)n(Cc3nc(-c4ccccc4)no3)c(=O)c3ccccc32)cc1,·,·,13%[46.1 µM],·,·
O=C(NCCc1ccncc1)Nc1cccc(Cl)c1,4%,3%,-1%,-15,-2
C=C1c2ccccc2O[C@H](C(=O)OCC)C1OC (mixture of isomers),·,·,·,i,-1
Cc1cccc(Nc2nc(-c3ccc4c(c3)OCCO4)cs2)c1,21%,?,?,120*,44*
CN1C(=O)C(=O)/C(=C(/O)c2ccc(Br)cc2)C1c1ccc(Cl)cc1 (stereo not given),0%,-3%[46.1 µM],10%[46.1 µM],·,1
COc1cc(OC)c(C(=O)OCC(=O)Nc2nnc(-c3ccccc3)o2)cc1OC,-24%,·,·,·,·
CC(C)(C)c1ccc(OCCC(=O)NC2=NCCS2)cc1,-19%,-2%,?,42,12*
Cc1cc(NC2CCCCC2)nc(NCc2ccccc2)n1,-2%,12µM*,23µM*,-18,-5
Cc1nn(-c2ccccc2)c(N)c1-c1ccccc1,-8%,?,?,64*,38*
CC(Oc1ccccc1)c1nnc(SCC(=O)NC2CC2)n1C (stereo not given),-7%,?,-1%,14,4
CN(C(=O)C1CCC(=O)N(C2CC2)C1)C1CCCCC1 (stereo not given),1%,17%[46.1 µM],16%[46.1 µM],17,4
O=C(Nc1nc(-c2ccc(Cl)s2)cs1)c1ccccc1,-18%,-21%[46.1 µM],1%,45,42*
O=C1c2cccc(NCCNCCO)c2C(=O)c2cccc(NCCNCCO)c21,45µM*,5µM*,?,·,·
O=C(NCc1cccnc1)c1cc(-c2ccccc2)on1,?,-3%,-4%,153,40*
Cc1ccc(C2C=C(c3ccc(Cl)cc3)Nc3nc(NC(=O)c4ccco4)nn32)cc1 (stereo not given),·,?,-18%[46.1 µM],·,·
CC(C)COc1cccc(C(=O)Nc2ccc(-c3nc4ncccc4o3)cc2)c1,·,·,-15%[46.1 µM],·,·
Cc1cc(C)cc(CC(=O)N2CCC2(C)C(=O)NS(=O)(=O)c2cccc(F)c2)c1 (stereo not given),-10%,·,·,·,·
CCOc1ccc(-c2nnc(-c3ccco3)o2)cc1OCC,-9%,-24%,17%,88*,46*
SMILES,AMA1 RON2 block,Marburg entry inh,LASV entry inh,Shiga toxin inh,Cycloheximide cs
c1ccc2c(c1)[IH]c1ccccc1-2,13%,·,·,·,·
COc1ccccc1C(CNC(=O)c1cc(C)nc2ccccc12)N(C)C (stereo not given),-2%,5%[46.1 µM],-6%[46.1 µM],-4,2
O=C1/C(=C\c2ccc3c(c2)OCO3)CCC/C1=C/c1ccc2c(c1)OCO2,0%,9%,8%,50,7
O=C(c1cc(COc2ccc3ncccc3c2)on1)N1CCCCCC1,8%,?,-23%[46.1 µM],49*,18
Cc1ccc(/C=C\c2nccc3c2[nH]c2ccccc23)cc1,17%,?,-11%[46.1 µM],59,33*
CC1=NN(C(N)=S)C(=O)C1N=Nc1cccc(Cl)c1 (stereo not given),111%,·,·,79*,44*
CCC(=O)N(Cc1ccco1)Cc1cc2cccc(C)c2n2nnnc12,14%,·,·,-4,-3
Cc1ccc2c(c1)cc(C(=O)Nc1ccccc1C)n2C,·,0%[46.1 µM],?,·,·
O=C(NN=C1CCCC1)c1ccc(O)cc1,3%,·,·,42*,30*
COc1ccc(CNC(=O)/C=C/[C@H]2O[C@@H](n3ccc(=O)[nH]c3=O)[C@H](O)[C@@H]2O)cc1,22%,·,·,·,·
COc1ccccc1NC(=O)Nc1nc2ccc(S(N)(=O)=O)cc2s1,-6%,-4%[46.1 µM],·,89*,67*
CCOc1ccc(C(=O)Nc2cnn(Cc3ccc(Cl)c(Cl)c3)c2)cc1,3%,?,?,6,-1
CCOc1ccc2[nH]c3c(NCCc4ccc(OC)c(OC)c4)ncnc3c2c1,-29%,?,?,7,1
COc1ccc(N=c2scc(-c3ccc(OC)cc3)n2CCO)cc1,?,-29%,?,63,30*
CCOC(=O)C[C@@H]1OC[C@H](C)N1S(=O)(=O)c1ccc(C)cc1,5%,·,·,·,·
Cc1ccc(NC(=O)/C=C/c2ccc([N+](=O)[O-])s2)cc1,-15%,14µM*,10µM*,+,26*
CC(C)COc1ccc(-c2cc(C(=O)NN)[nH]n2)cc1,94%,4%,?,86,27*
Cc1cccn2c(=O)c3cc(C(=O)NCc4ccco4)c(=N)n(CCc4ccccc4)c3nc12,1%,?,21%[46.1 µM],46*,17*
O/C(=C\c1nc2ccccc2[nH]1)c1cccs1,55%,-19%[46.1 µM],?,87*,28*
O=C(N/N=C1/CC2C=CCC12)c1cccs1 (stereo not given),20%,16%[46.1 µM],?,80*,42*
O=C(NCc1ccccc1)c1ccc2ccccc2n1,3%,-1%[46.1 µM],?,17,-2
COc1ccc(-c2cc(C(F)(F)F)nc(S(C)(=O)=O)n2)cc1,26%,13µM*!,23µM*,-15,-1
COc1ccccc1N(CCC#N)C(=S)Nc1ccc(S(=O)(=O)N2CCOCC2)cc1,-1%,4%[46.1 µM],20%[46.1 µM],·,·
c1cnc(SCCOc2cccc3ccccc23)nc1,65%,?,-5%,79*,52*
COc1ccc(-c2nnc3ccc(SCC(=O)NCC4CCCO4)nn23)cc1 (stereo not given),-6%,1%,5%,-6,-2
CCOC(=O)c1ccc(CSc2nnc(-c3ccncc3)n2N)cc1,-8%,-12%,1%,77,41*
CCOc1cccc(/C=N/NC(=O)c2ccc3c(c2)OCCO3)c1O,70%,?,?,82*,29*
COc1ccc(S(=O)(=O)Nc2ccc3c(c2)C(=O)N([C@H](C)CO)C[C@H](C)[C@@H](CN(C)C(=O)Nc2c(C)noc2C)O3)cc1,9%,·,·,·,·
Clc1ccc(-c2cn3cc(Cl)ccc3n2)cc1,17%,·,·,74*,42*
